Shown are actives, neighbours in structure and some others; about 2.8% of the full set was active somewhere.
SKKanGAS inh = inhibitors of SKKanGAS S. pyogenes growth in kanamycin (SK-promoter or general growth effect); BacTiter-Glo, 6 h; inhibition, % at 7.5 µM; 300,000 tested, 1.3% active; AID 1662;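 active means mean replicate score, as percent of positive control median, at least 50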;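 further: strain carries kanamycin resistance gene driven by streptokinase promoter and grows in 40 µg/ml kanamycin; loss of luminescence reflects streptokinase promoter inhibition or plain growth inhibition; 0% = median of DMSO wells and 100% = positive control at its reference dose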
IDE cell activ = boosts human insulin-degrading enzyme activity in HEK cells. P14735. AID 493087. activation, % at 5.96 µM. 340,000 tested, 0.073% active. FAbeta-B cleavage, fluorescence polarization; 0% vehicle, 100% cell-free pure enzyme wells;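 active means activation above the mean of all tested compounds plus 3 SD, set per screening campaign, cut at about 17% in these data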
Exocytosis inh = blocks lytic granule exocytosis; 360,000 tested, 0.66% active; inhibition, % at 10 µM; TALL-104 LAMP-1 surface exposure, flow cytometry; cells stimulated with thapsigargin and PMA;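 active means inhibition above about 55%, limit read from the data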
PP5 primary = PP5 (human) phosphatase inhibition | purified PP5c, OMFP substrate fluorescence | inhibition, % at 6.7 µM | 320,000 tested, 0.18% active | AID 1987;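 active means inhibition above the campaign's mean inhibition across all tested compounds plus 3 SD, cut at about 9.5% in these data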;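 further: 0% = DMSO only and 100% = 100 µM cantharidin control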
PP1 counter = PP1-alpha (human) inhibition in PP5 counter-screen | P62136 | purified PP1alpha, OMFP fluorescence | inhibition, % at 6.7 µM | 320,000 tested, 0.9% active | AID 2235;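 active means inhibition above the mean inhibition of all tested compounds plus 3 SD, computed separately for each screening campaign, cut at about 15% in these data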
Target sequence (P62136 whole entry, looked up): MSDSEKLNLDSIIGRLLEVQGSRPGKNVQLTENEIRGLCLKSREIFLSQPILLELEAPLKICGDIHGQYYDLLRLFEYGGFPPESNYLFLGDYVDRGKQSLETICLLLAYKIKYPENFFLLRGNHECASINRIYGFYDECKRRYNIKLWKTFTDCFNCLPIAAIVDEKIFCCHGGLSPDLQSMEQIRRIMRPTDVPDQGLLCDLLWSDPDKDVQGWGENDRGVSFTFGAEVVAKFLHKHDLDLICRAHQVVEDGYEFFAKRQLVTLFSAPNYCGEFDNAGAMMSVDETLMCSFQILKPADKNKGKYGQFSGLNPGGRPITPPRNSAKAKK
IDE inh = cellular human IDE inhibition; P14735; HEK cells, FAbetaB cleavage, fluorescence polarization; inhibition, % at 5.59 µM; 320,000 tested, 0.41% active; AID 434962;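 active means percent inhibition above the average of all tested compounds plus 3 SD, set per screening campaign, cut at about 16% in these data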;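 further: IDE supplied by intact live HEK cells; FP after avidin binding of uncleaved biotin substrate so inhibition keeps polarization high; 0% = DMSO wells and 100% = 60 µM reference IDE inhibitor Ii1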
IDE cell inh cf = confirmation of human insulin-degrading enzyme inhibitors in cells. 1,200 tested, 51% active. HEK cells, FAbetaB cleavage, fluorescence polarization. shares compounds with IDE inh. inhibition, % at 5.59 µM;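 active means mean inhibition across triplicate wells above the cutoff set by the earlier primary insulin-degrading enzyme screen, cut at about 16% in these data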;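 further: 0% = DMSO wells and 100% = 60 µM reference IDE inhibitor Ii1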
HEK293 tox = HEK cell cytotoxicity, counter-screen for IDE inhibitors. HEK293 cytotoxicity, ATP luminescence. shares compounds with IDE inh. inhibition, % at 5.59 µM. 1,200 tested, 28% active; in the data active means inhibition above about 22%;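 further: 0% = vehicle wells and 100% = reference cytotoxic drug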
FP fluor counter = fluorescence interference counter-screen for IDE inhibitors; 30 tested, under 10 active; FP counterscreen for fluorescent artifacts, IDE probe project; IC50, µM; AID 588718; shares compounds with IDE inh; call rule not given here
Numbers without * were called inactive; · = not tested or not shown.

SMILES	SKKanGAS inh	IDE cell activ	Exocytosis inh	PP5 primary	PP1 counter	IDE inh	IDE cell inh cf	HEK293 tox	others
CCOC(=O)C1(CCOc2ccccc2)CCN(Cc2ccc(OCCO)cc2)CC1	-1	6	38	3	-1	-1	·	·
Cc1ccc2c(c1)c1ccc3c(c1n2C)C(=O)C=CC3=O	·	4	3	·	·	·	·	·
Cc1noc(C)c1COC(=O)C(c1ccccc1)c1ccccc1	0	-1	0	3	-8	1	·	·
COc1cc(/C=C/c2nc3ccccc3c(=O)[nH]2)cc(Cl)c1O	3	-75	0	1	5	27*	100*	6
COc1cc(/C=C2\SC(=S)N(NC(=O)c3ccc(O)c(OC)c3)C2=O)ccc1O	7	-106	20	-1	4	109*	89*	9
CCc1nc(SCC(=O)Nc2nc3c(s2)CCCC3)c2ccccc2n1	-12	-30	-1	2	3	31*	8	10
COc1ccc(N=C(C)C2=C(O)c3ccccc3C2=O)cc1	-1	-5	0	3	1	18*	7	16
Cc1nn(C(C)C(=O)NCCCN2CCCCCC2)c(=O)c2c1sc1ccccc12 (stereo not given)	-6	-6	-3	1	-1	-3	·	·
CN(C)c1nc(OCCOC(=O)COc2ccc(Cl)cc2Cl)nc(N(C)C)n1	-11	3	0	2	1	5	·	·
COC(=O)c1cccc(-n2sc3ccccc3c2=O)c1	·	-23	4	1	-2	68*	37*	45*
Cc1ccc(C(=O)NC(=S)Nc2cccc3nsnc23)cc1	-1	0	2	3	-1	3	·	·
O=C(N/N=C/c1sc2ccccc2c1O)c1ccccc1	90*	-32	-1	2	1	34*	62*	115*
Cc1nn(-c2ccccc2)c(C)c1/C=N/NC(=O)CSc1nc2ccccc2c(=O)n1-c1ccc(Br)cc1	21	5	-1	1	1	0	·	·
O=C(CSc1nnc(-c2cccc(Cl)c2)n1Cc1ccco1)Nc1ccccc1C(F)(F)F	·	·	·	·	·	·	·	·	FP fluor counter=>55
O/N=C(\c1ccccc1)c1nccc2ccccc12	-6	10	1	3	-2	-1	·	·
CCCSCCCNC(=O)c1ccc(NC(=O)C2=CSCCO2)cc1	7	-5	-6	1	-4	0	·	·
O=C(O)Cc1sc(N/N=C\c2ccncc2)nc1-c1ccccc1	17	-67	-1	-2	1	40*	32*	10
O=C1/C(=C/c2ccccc2)Nc2ccccc21	-1	-13	5	4	-1	28*	32*	6
CC(C)CC[n+]1ccccc1/C=C/c1ccc(N(C)C)cc1	7	-12	9	2	1	37*	69*	101*
COc1ccc(S(=O)(=O)N2CCCOC2CNC(=O)C(=O)NCCc2ccco2)cc1 (stereo not given)	30	-3	1	1	-1	3	·	·
S=C(NCCCCN(Cc1ccc(Cl)cc1)c1ccc(Br)cn1)NCCCc1cnc[nH]1	·	·	-7	·	·	·	·	·
Cc1ccc(CN2C(=O)C3CCCN3c3ncccc32)cc1 (stereo not given)	6	4	4	-1	9	1	·	·
COCCN1C(=O)/C(=C/c2ccc(N3CCCC3)cc2)SC1=S	·	-37	3	3	-4	26*	77*	13
CCN1C(=O)/C(=C/C=C2/SCCN2C)SC1=S	-1	-44	3	7	4	27*	69*	21
COc1cc(NCCCCCCCN)c2ncccc2c1	-7	6	8	4	1	-3	·	·
Cc1ccc(N=Nc2ccc3ccccc3c2O)cc1	7	4	-16	-3	-2	-3	·	·
